# Assay results published in the supplement of paper PMC8728848.
# Many of the other results were omitted from the sample, so the strongest signals are more common in it than they were.
# Experiments:
# Assay in all cases: glycan array binding signal (z-score within array); higher = stronger binding
# Details in all cases: glycan notation: IUPAC condensed, linker removed
# [1] = target: Fuc(a1-2)Gal(b1-3)GalNAc(a1-3)[Fuc(a1-2)]Gal(b1-4)GlcNAc
# How it was run: (§1)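 The binding signal is a Z-score computed within each array and averaged over linkers. Arrays of the same protein sequence at different concentrations or buffers were also averaged together. Data originate from 3228 arrays in the Consortium for Functional Glycomics database, kept only where the protein sequence was available.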
# [2] = target: Fuc(a1-2)Gal(b1-4)Fuc(a1-3)]GlcNAc(b1-2)Man(a1-3)[Fuc(a1-2)Gal(b1-4)[Fuc(a1-3)]GlcNAc(b1-2)Man(a1-6)]Man(b1-4)GlcNAc(b1-4)GlcNAc
# How it was run: as §1
# [3] = target: Fuc(a1-2)Gal(b1-4)GlcNAc(b1-2)Man(a1-3)[Fuc(a1-2)Gal(b1-4)GlcNAc(b1-2)Man(a1-6)]Man(b1-4)GlcNAc(b1-4)[Fuc(a1-6)]GlcNAc
# How it was run: as §1
# [4] = target: Fuc(a1-2)Gal(b1-4)GlcNAc(b1-3)GalNAc
# How it was run: as §1
# [5] = target: Fuc(a1-2)Gal(b1-4)[Fuc(a1-3)]GlcNAc(b1-3)GalNAc
# How it was run: as §1
# [6] = target: Fuc(a1-2)[Gal(a1-3)]Gal(b1-3)GalNAc(b1-3)Gal(a1-4)Gal(b1-4)Glc
# How it was run: as §1
# [7] = target: Fuc(a1-2)[GalNAc(a1-3)]Gal
# How it was run: as §1
# [8] = target: Fuc(a1-2)[GalNAc(a1-3)]Gal(b1-4)[Fuc(a1-3)]GlcNAc(b1-3)GalNAc
# How it was run: as §1
# [9] = target: Fuc(a1-3)[Gal(b1-4)]GlcNAc(b1-2)Man(a1-3)[Fuc(a1-3)[Gal(b1-4)]GlcNAc(b1-2)Man(a1-6)]Man(b1-4)GlcNAc(b1-4)[Fuc(a1-6)]GlcNAc
# How it was run: as §1
# Gal(b1-2)Gal = target: Gal(b1-2)Gal
# How it was run: as §1
# Gal(b1-3)GlcNAc = target: Gal(b1-3)GlcNAc
# How it was run: as §1
# Gal(b1-3)GlcNAc(b1-2)Man = target: Gal(b1-3)GlcNAc(b1-2)Man
# How it was run: as §1
# [10] = target: Gal(b1-3)GlcNAc(b1-2)Man(a1-3)[Gal(b1-3)GlcNAc(b1-2)Man(a1-6)]Man(b1-4)GlcNAc(b1-4)GlcNAc
# How it was run: as §1
# [11] = target: Gal(b1-3)GlcNAc(b1-3)Gal(b1-4)Glc
# How it was run: as §1
# [12] = target: Gal(b1-3)[Fuc(a1-4)]GlcNAc(b1-3)Gal(b1-3)[Fuc(a1-4)]GlcNAc
# How it was run: as §1
# Gal(b1-4)GlcNAc(b1-2)Man = target: Gal(b1-4)GlcNAc(b1-2)Man
# How it was run: as §1
# [13] = target: Gal(b1-4)GlcNAc(b1-2)Man(a1-3)[Gal(b1-4)GlcNAc(b1-2)Man(a1-6)]Man(b1-4)GlcNAc(b1-4)GlcNAc
# How it was run: as §1
# [14] = target: Gal(b1-4)GlcNAc(b1-2)[Gal(b1-4)GlcNAc(b1-6)]Man(a1-6)[GlcNAc(b1-4)][Gal(b1-4)GlcNAc(b1-2)Man(a1-3)]Man(b1-4)GlcNAc(b1-4)GlcNAc
# How it was run: as §1
# [15] = target: Gal(b1-4)GlcNAc(b1-3)Gal(b1-4)GlcNAc
# How it was run: as §1
# [16] = target: Gal(b1-4)GlcNAc(b1-3)Gal(b1-4)GlcNAc(b1-3)Gal(b1-4)GlcNAc(b1-2)Man(a1-3)[Gal(b1-4)GlcNAc(b1-3)Gal(b1-4)GlcNAc(b1-3)Gal(b1-4)GlcNAc(b1-2)Man(a1-6)]Man(b1-4)GlcNAc(b1-4)GlcNAc
# How it was run: as §1
# [17] = target: Gal(b1-4)GlcNAc(b1-3)Gal(b1-4)GlcNAc(b1-3)Gal(b1-4)GlcNAc(b1-3)Gal(b1-4)GlcNAc(b1-3)Gal(b1-4)GlcNAc(b1-2)Man(a1-3)[Gal(b1-4)GlcNAc(b1-3)Gal(b1-4)GlcNAc(b1-3)Gal(b1-4)GlcNAc(b1-3)Gal(b1-4)GlcNAc(b1-3)Gal(b1-4)GlcNAc(b1-2)Man(a1-6)]Man(b1-4)GlcNAc(b1-4)[Fuc(a1-6)]GlcNAc
# How it was run: as §1
# Gal3S(b1-3)GlcNAc = target: Gal3S(b1-3)GlcNAc
# How it was run: as §1
# [18] = target: Gal3S(b1-3)[Fuc(a1-4)]GlcNAc
# How it was run: as §1
# Gal6S(b1-4)GlcNAc6S = target: Gal6S(b1-4)GlcNAc6S
# How it was run: as §1
# [19] = target: GlcNAc(a1-4)Gal(b1-4)GlcNAc(b1-3)Gal(b1-4)[Fuc(a1-3)]GlcNAc(b1-3)Gal(b1-4)[Fuc(a1-3)]GlcNAc
# How it was run: as §1
# [20] = target: GlcNAc(b1-2)[GlcNAc(b1-4)]Man(a1-3)[GlcNAc(b1-2)Man(a1-6)]Man(b1-4)GlcNAc(b1-4)GlcNAc
# How it was run: as §1
# [21] = target: GlcNAc(b1-3)Gal(b1-4)GlcNAc(b1-3)[GlcNAc(b1-3)Gal(b1-4)GlcNAc(b1-3)]GalNAc
# How it was run: as §1
# [22] = target: Kdn(a2-3)Gal(b1-4)[Fuc(a1-3)]GlcNAc
# How it was run: as §1
# [23] = target: Neu5Ac(a2-3)Gal(b1-3)GlcNAc(b1-3)Gal(b1-3)GlcNAc
# How it was run: as §1
# [24] = target: Neu5Ac(a2-3)Gal(b1-3)[Neu5Ac(a2-6)]GlcNAc(b1-3)[Fuc(a1-3)[Gal(b1-4)]GlcNAc(b1-6)]Gal(b1-4)Glc
# How it was run: as §1
# [25] = target: Neu5Ac(a2-3)Gal(b1-4)GlcNAc(b1-2)Man(a1-3)[Neu5Ac(a2-6)Gal(b1-4)GlcNAc(b1-2)Man(a1-6)]Man(b1-4)GlcNAc(b1-4)GlcNAc
# How it was run: as §1
# [26] = target: Neu5Ac(a2-3)Gal(b1-4)GlcNAc(b1-3)Gal(b1-3)GlcNAc
# How it was run: as §1
# [27] = target: Neu5Ac(a2-3)Gal(b1-4)GlcNAc(b1-3)Gal(b1-4)GlcNAc(b1-3)Gal(b1-4)GlcNAc(b1-2)Man(a1-3)[Neu5Ac(a2-3)Gal(b1-4)GlcNAc(b1-3)Gal(b1-4)GlcNAc(b1-3)Gal(b1-4)GlcNAc(b1-2)Man(a1-6)]GalNAc
# How it was run: as §1
# [28] = target: Neu5Ac(a2-3)Gal(b1-4)GlcNAc(b1-3)Gal(b1-4)GlcNAc(b1-3)[Neu5Ac(a2-3)Gal(b1-4)GlcNAc(b1-3)Gal(b1-4)GlcNAc(b1-6)]GalNAc
# How it was run: as §1
# [29] = target: Neu5Ac(a2-3)Gal(b1-4)GlcNAc(b1-3)[Neu5Ac(a2-3)Gal(b1-4)GlcNAc(b1-6)]GalNAc
# How it was run: as §1
# [30] = target: Neu5Ac(a2-3)Gal(b1-4)[Fuc(a1-3)]GlcNAc(b1-3)GalNAc
# How it was run: as §1
# [31] = target: Neu5Ac(a2-6)Gal(b1-4)GlcNAc(b1-2)Man(a1-3)[GlcNAc(b1-4)][Neu5Ac(a2-6)Gal(b1-4)GlcNAc(b1-2)Man(a1-6)]Man(b1-4)GlcNAc(b1-4)GlcNAc
# How it was run: as §1
# [32] = target: Neu5Ac(a2-6)Gal(b1-4)GlcNAc(b1-2)Man(a1-3)[Man(a1-6)]Man(b1-4)GlcNAc(b1-4)GlcNAc
# How it was run: as §1
# [33] = target: Neu5Ac(a2-6)Gal(b1-4)GlcNAc(b1-2)Man(a1-6)Man(b1-4)GlcNAc(b1-4)GlcNAc
# How it was run: as §1
# [34] = target: Neu5Ac(a2-6)Gal(b1-4)GlcNAc(b1-3)Gal(b1-4)GlcNAc(b1-3)Gal(b1-4)GlcNAc(b1-2)Man(a1-3)[Neu5Ac(a2-6)Gal(b1-4)GlcNAc(b1-3)Gal(b1-4)GlcNAc(b1-3)Gal(b1-4)GlcNAc(b1-2)Man(a1-6)]GalNAc
# How it was run: as §1
binder,measurement,setting,value
Epa20 (Candida glabrata) (protein) MGSSHHHHHHSSGLVPRGSHMASSNIPNNYPLGCSNKYSGHLPGLKMELYSYNYVNPRHPDPQNPGKLDQLYDPNLLGTYECFDSSYKDINYPRVGYKSKTLIGRSDGVSGILNFNFVPPWGCMPQKGQLPPAYNFKSNITLSNFTMILFGYFKPKISGNHIFSLHGDDLIYLNFGAGNAFDCCRQESSADNFGNYQAFSLWGINWEKKTLTVYLDMNTYYPIRIFYNNRDYQAIFNFSFKTEFDSSPVIDFQDYFFFLRDIDGGCPGEV,glycan array binding signal (z-score),[1],-0.278
same,glycan array binding signal (z-score),[2],3.16
same,glycan array binding signal (z-score),[3],-0.005
same,glycan array binding signal (z-score),[4],-0.072
same,glycan array binding signal (z-score),[5],4.96
same,glycan array binding signal (z-score),[6],-0.067
same,glycan array binding signal (z-score),[7],-0.452
same,glycan array binding signal (z-score),[8],3.14
same,glycan array binding signal (z-score),[9],0.822
same,glycan array binding signal (z-score),Gal(b1-2)Gal,-0.763
same,glycan array binding signal (z-score),Gal(b1-3)GlcNAc,-0.446
same,glycan array binding signal (z-score),Gal(b1-3)GlcNAc(b1-2)Man,0.049
same,glycan array binding signal (z-score),[10],0.704
same,glycan array binding signal (z-score),[11],-0.669
same,glycan array binding signal (z-score),[12],-0.28
same,glycan array binding signal (z-score),Gal(b1-4)GlcNAc(b1-2)Man,-0.114
same,glycan array binding signal (z-score),[13],-0.534
same,glycan array binding signal (z-score),[14],-0.48
same,glycan array binding signal (z-score),[15],-0.384
same,glycan array binding signal (z-score),[16],3.18
same,glycan array binding signal (z-score),[17],6.07
same,glycan array binding signal (z-score),Gal3S(b1-3)GlcNAc,-0.241
same,glycan array binding signal (z-score),[18],0.569
same,glycan array binding signal (z-score),Gal6S(b1-4)GlcNAc6S,0.939
same,glycan array binding signal (z-score),[19],0.435
same,glycan array binding signal (z-score),[20],-0.31
same,glycan array binding signal (z-score),[21],0.532
same,glycan array binding signal (z-score),[22],0.229
same,glycan array binding signal (z-score),[23],-0.76
same,glycan array binding signal (z-score),[24],2.49
same,glycan array binding signal (z-score),[25],-0.493
same,glycan array binding signal (z-score),[26],-0.463
same,glycan array binding signal (z-score),[27],2.75
same,glycan array binding signal (z-score),[28],4.06
same,glycan array binding signal (z-score),[29],2.82
same,glycan array binding signal (z-score),[30],2.98
same,glycan array binding signal (z-score),[31],-0.397
same,glycan array binding signal (z-score),[32],0.402
same,glycan array binding signal (z-score),[33],-0.108
same,glycan array binding signal (z-score),[34],3.97
